This is a sample that favours compounds with a hit; in the whole collection about 3.9% have one here.
SARS 3CLpro inh – SARS-CoV 3CLpro protease inhibitors, primary screen, biochemical, quenched FRET; recombinant SARS-CoV 3CLpro, quenched FRET peptide cleavage; actives 0.14% (n = 290,000); inhibition, % at 6 µM; AID 1706, 2009; Replicase polyprotein 1ab (Severe acute respiratory syndrome coronavirus), P0C6X7; in the data active = inhibition above about 12%
Bead autofluor – counter-screen for toxin protease inhibitors: compound fluorescence | compound autofluorescence counterscreen, microsphere flow cytometry; active compounds read high | fluorescence intensity (concentration not given with the values) | actives 3.1% (n = 360,000) | AID 624483; in the data active = fluorescence intensity above about 16000; inconclusive = no clear call, values can overlap the other calls
CCHF vOTU inh-1 – CCHFV vOTU protease inhibitors, primary screen, biochemical, Pep-AMC substrate, fluorescence. Crimean-Congo hemorrhagic fever virus L polyprotein viral ovarian tumor (vOTU) protease …. inhibition, % at 11.5 µM. actives 0.55% (n = 370,000). AID 651958, 2012; in the data active = inhibition above about 30%; note: 0% = vehicle wells with enzyme and 100% = no enzyme wells
Anthrax LF inh2 – Bacillus anthracis LF protease inhibitors, primary screen, biochemical, multiplex microsphere, MLPCN library. inhibition, % at 10 µM. Lethal factor (Bacillus anthracis), P15917. multiplex microsphere protease cleavage assay. actives 0.12% (n = 360,000); note: plate controls were buffer without enzyme for full effect and enzyme alone for no effect
Target sequence (P15917 whole entry, looked up): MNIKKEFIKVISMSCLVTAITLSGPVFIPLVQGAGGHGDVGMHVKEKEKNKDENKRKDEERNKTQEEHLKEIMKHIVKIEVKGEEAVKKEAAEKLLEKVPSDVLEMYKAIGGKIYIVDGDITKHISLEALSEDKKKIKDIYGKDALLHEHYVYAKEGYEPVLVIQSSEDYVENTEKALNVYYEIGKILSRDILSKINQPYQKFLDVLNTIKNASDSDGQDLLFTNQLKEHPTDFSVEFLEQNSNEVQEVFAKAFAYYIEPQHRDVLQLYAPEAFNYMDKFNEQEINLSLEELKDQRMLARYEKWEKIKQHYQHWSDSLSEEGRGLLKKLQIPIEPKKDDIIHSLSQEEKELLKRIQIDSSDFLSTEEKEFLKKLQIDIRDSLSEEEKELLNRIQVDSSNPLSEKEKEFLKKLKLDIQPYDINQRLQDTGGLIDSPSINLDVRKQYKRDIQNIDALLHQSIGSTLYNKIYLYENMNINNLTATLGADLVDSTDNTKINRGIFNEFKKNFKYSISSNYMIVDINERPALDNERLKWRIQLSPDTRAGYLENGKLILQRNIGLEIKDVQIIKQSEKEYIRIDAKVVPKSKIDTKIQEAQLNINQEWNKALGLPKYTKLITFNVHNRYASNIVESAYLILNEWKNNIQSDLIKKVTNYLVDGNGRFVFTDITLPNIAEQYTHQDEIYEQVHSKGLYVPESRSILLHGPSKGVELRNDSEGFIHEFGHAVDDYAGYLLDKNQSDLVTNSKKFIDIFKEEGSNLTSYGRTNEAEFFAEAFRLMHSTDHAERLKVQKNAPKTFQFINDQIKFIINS
BoNT F protease – BoNT/F light chain protease inhibitors, primary screen, biochemical, flow cytometry, MLPCN library. AID 588497, 2011. inhibition, % at 10 µM. Botulinum neurotoxin type F light chain protease (Clostridium botulinum). Multiplex microsphere protease cleavage assay. actives 0.22% (n = 360,000); in the data active = inhibition above about 35%, passing the limit was not always enough; inconclusive = no clear call, values can overlap the other calls; note: plate controls were buffer without enzyme for full effect and enzyme alone for no effect
BoNT A protease – BoNT/A light chain protease inhibitors, primary screen, biochemical, flow cytometry, MLPCN library; actives 0.17% (n = 360,000); inhibition, % at 10 µM; AID 588499, 2011; Botulinum neurotoxin type A light chain protease (Clostridium botulinum A str. ATCC 3502); multiplex microsphere protease substrate cleavage; note: plate controls were buffer without enzyme for full effect and enzyme alone for no effect
CCHF vOTU inh-2 – CCHFV vOTU protease inhibitors, confirmation, biochemical, Pep-AMC substrate, fluorescence; inhibition, % at 11.5 µM; AID 686976, 2013; actives 17% (n = 1,900); shares compounds with CCHF vOTU inh-1; Recombinant CCHFV vOTU; in the data active = inhibition above about 30%
An asterisk follows results filed as active; ? = inconclusive; / = not tested or not shown. Cut-off read from the data, not from the text of the source, unless noted: active = inhibition above about 30%; inconclusive = no clear call, values can overlap the other calls; inactive = below that.

SMILES	SARS 3CLpro inh	Bead autofluor	CCHF vOTU inh-1	Anthrax LF inh2	BoNT F protease	BoNT A protease	CCHF vOTU inh-2
COc1cc(/C=N\Nc2nncn2N)ccc1OC(C)=O	0	3589	90*	10	?	-5	-22
CN(C)c1ccc(C=c2c3cc([N+](=O)[O-])ccc3n3c2cc(-c2ccccc2)[n+]3C)cc1	/	1537	40*	-130	-143	1	11
CC(=O)Nc1ccc(S(=O)(=O)Nc2ccccc2C(=O)N2CCCC2)cc1	-3	3651	30*	-10	13	0	-6
COc1cccc(/C=N/NC(=O)c2cnn(-c3ccccc3)c2N)c1	0	5687	-7	-11	-7	0	/
Cc1ccc(S(=O)(=O)N2[C@@H](c3ccc(Cl)cc3)C(C(=O)O)=C[C@H]2CC2CCCC2)cc1	/	2961	31*	0	-8	0	20
COc1ccc(-c2oc3ncnc(NCCCN4CCOCC4)c3c2-c2ccc(OC)cc2)cc1	2	10421	-13	0	-14	0	/
CCc1ccc([C@@H]2CC=C(C(=O)O)[C@H](c3ccc(C(C)(C)C)cc3)N2S(=O)(=O)c2ccc(C)cc2)cc1	/	3421	46*	-3	-4	0	0
COCc1cc(N2CCN(C(=O)OC(C)(C)C)C[C@H]2C)ccc1N1C[C@@H](C)O[C@@H](C)C1	/	/	35*	/	/	/	-3
CC1CCC/C(=N\NS(=O)(=O)c2ccccc2)C1 (stereo not drawn)	-3	4702	-5	-4	0	0	/
COc1ccc(NC(=O)c2sc(=O)n(Cc3ccc(F)c(Cl)c3)c2C)cc1OC	/	5481	31*	-7	0	0	-14
CN(CCOc1ccc(Cl)cc1)C(=O)c1cccc(S(=O)(=O)N2CCN(Cc3ccccc3)CC2)c1	/	3993	7	-4	-10	0	/
CCOC(=O)C(C(=O)OCC)c1cc(Br)c2noc3c2c1C(=O)c1ccccc1-3	-3	3932	35*	58*	-6	68*	11
Cn1ccnc1SCc1cccc([N+](=O)[O-])c1	-1	5183	-9	-3	1	1	/
CCCN=C1N(C)C[C@@H]2[C@@H]3C(=O)N(Cc4ccccc4)C(=O)[C@@H]3[C@](CC)(C(=O)OC)N12	/	2933	-5	-3	1	-1	/
CCc1ccc(S(=O)(=O)Nc2ccc(O)c3ccccc23)cc1	-3	3517	62*	-1	-3	-1	-16
O=C1c2ccccc2-c2nccnc21	1	8229	8	-10	-4	0	/
COc1ccc(-n2c3nc4ccccc4nc3c3c(=N)oc(C)nc32)cc1	1	8730	69*	-13	-27	-2	36*
O=C(Nc1ccc(F)cc1F)C1CCN(c2nnc(-n3cccc3)s2)CC1	/	/	6	/	/	/	/
Oc1ccc(/C=N\Nc2cc(N3CCOCC3)nc(N3CCOCC3)n2)c(O)c1	0	10673	42*	-2	-12	-1	2
O=C([C@@H]1C[C@H]1c1ccccc1)N1CC[C@H]2[C@H](CCCN2Cc2ccccc2)C1	/	/	-2	/	/	/	/
CCOCCCNC1=C(Cl)C(=O)c2ccccc2C1=O	1	4720	46*	-8	?	0	60*
Cc1ccc(-c2nc3cc(C)ccc3o2)cc1	-2	3240	-3	-6	2	0	/
O=C(COC(=O)c1n[nH]c2ccccc12)NC(=O)NCc1ccco1	0	3736	35*	-5	-18	-1	-11
CC(C)C1Cc2nc(Cl)c(C#N)cc2CO1 (stereo not drawn)	4	4960	-8	15	?	?	/
COc1ccc(NC(=S)N/N=C/c2cccn2Cc2ccc(F)cc2)cc1	8	4231	5	-7	-9	0	/
SMILES	SARS 3CLpro inh	Bead autofluor	CCHF vOTU inh-1	Anthrax LF inh2	BoNT F protease	BoNT A protease	CCHF vOTU inh-2
COc1ccc(OC)c(/C=C2\SC(=S)N(NS(=O)(=O)c3ccc(C)cc3)C2=O)c1	2	4388	33*	-1	-19	-2	8
COCCN(C(=O)c1ccc(N2CCCC2=O)cc1)c1c(N)n(Cc2ccccc2)c(=O)[nH]c1=O	/	2691	5	-6	-6	0	/
Cc1ccc2nsnc2c1S(=O)(=O)N(CCO)Cc1cc2cc3c(cc2[nH]c1=O)OCCO3	-3	6744	44*	4	-4	-1	-5
CCc1nnc(NS(=O)(=O)c2ccc(NC(=O)c3ccc([N+](=O)[O-])s3)cc2)s1	/	3760	35*	-2	-4	-1	12
Cc1ccc(OCc2nn3c(C4CCCCC4)nnc3s2)cc1	/	/	16	/	/	/	/
O=C(COc1ccc(S(=O)(=O)NC2CCCCC2)cc1)NC1CCCCC1	4	3819	7	-2	-14	-2	/
CC1=NN(c2cccc(Cl)c2)C(=O)C1	4	4408	44*	-7	-5	0	2
COc1ccc(OC)c(NC(=O)CSc2nc(O)cc(=O)n2CC(C)C)c1	/	3981	32*	-12	-9	-1	-11
CN(C)c1ccc(C=c2c3ccccc3n3c2c2c([n+]3C)CCCC2)cc1	/	2882	35*	-10	-27	1	-1
CCOc1ccccc1NC(=O)COC(=O)c1ccccc1SCC(=O)N1CCCC1	/	?	37*	-5	-17	-2	-10
CC(=O)c1cccc(NC(=O)c2onc(C)c2Cl)c1	0	5061	8	2	0	0	/
O=c1ccc2[n+]([O-])c3ccc(O)cc3oc-2c1	1	4208	50*	1	-2	-1	27
N#Cc1nc(-c2ccc(Cl)cc2)oc1NCc1ccco1	-1	3900	-19	-7	3	0	/
CCCCc1cc(=O)oc2cc(OC3CCCCC3=O)ccc12 (stereo not drawn)	2	4067	-19	-3	-7	1	/
CC1CCCCN1C(=O)c1ccc(CNC(=O)c2cccc(Br)c2)cc1 (stereo not drawn)	/	/	-3	/	/	/	/
